An excerpt weighted towards active compounds, which were near 27% of everything screened.
CYP2C9 inhib = blocks human cytochrome P450 2C9 | P11712 | CYP2C9 Supersomes, luciferin-H conversion, luminescence | AID 777 | hit rate 20% among 96,000 | inhibition, % at 5 µM;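 active = blocking of liver enzyme CYP2C9 beyond about 50% at 5 µM, limit read from the data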
CYP2C9 activ = activators of human CYP2C9. activation factor at 5 µM. P11712. hit rate 1.4% among 96,000. recombinant CYP2C9, luciferin-H conversion, luminescence; stronger effect = higher value; factor 1 = untreated enzyme, 0 = blocked. AID 1024;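 active = activation factor of 2 or more for CYP2C9 at a 5 µM dose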
CYP2C19 inhib = inhibitors of human CYP2C19; P33261; CYP2C19 Supersomes, luciferin-H EGE luminescence, 30 min; inhibition, % at 5 µM; hit rate 21% among 96,000;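 active = CYP2C19 inhibition above a set limit at 5 µM in the primary screen, cut at about 50% in these data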
Target sequence (P33261 whole entry, looked up): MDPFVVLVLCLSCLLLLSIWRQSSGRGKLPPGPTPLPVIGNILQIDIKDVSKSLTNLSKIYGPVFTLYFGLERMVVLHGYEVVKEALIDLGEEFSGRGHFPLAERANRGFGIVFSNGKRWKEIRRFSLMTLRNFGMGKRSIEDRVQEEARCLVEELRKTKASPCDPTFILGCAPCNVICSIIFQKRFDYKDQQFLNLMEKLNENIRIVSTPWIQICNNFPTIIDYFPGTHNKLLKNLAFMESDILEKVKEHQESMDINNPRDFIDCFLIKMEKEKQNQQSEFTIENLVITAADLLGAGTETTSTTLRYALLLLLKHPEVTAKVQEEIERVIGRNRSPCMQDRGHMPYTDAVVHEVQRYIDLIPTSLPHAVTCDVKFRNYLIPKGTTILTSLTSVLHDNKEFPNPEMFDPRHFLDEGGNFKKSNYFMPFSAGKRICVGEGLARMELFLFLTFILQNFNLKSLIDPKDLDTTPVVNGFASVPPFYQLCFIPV
EphB4 antag = EphB4-ephrin-B2 interaction antagonism | P54760 | EphB4 LBD / TNYL-RAW-Alexa532 peptide, fluorescence polarization | inhibition, % at 7 µM | hit rate 0.15% among 97,000 | AID 720;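 active = inhibition above the screen-wide mean inhibition plus 3 SD, cut at about 15% in these data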
CYP2C19 act = increases human CYP2C19 enzyme activity; P33261; recombinant CYP2C19, luciferin-H EGE luminescence; stronger effect = higher value; 0 = fully inhibited enzyme, 1 = untreated enzyme; activation factor at 5 µM; 96,000 tested, under 10 active; AID 1025;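 active = activation factor of at least 2 at 5 µM in the primary screen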
Hits are given with their value.

For COc1ccc2[nH]c(=O)c(CN(CCCN3CCOCC3)C(=O)NCc3ccccc3)cc2c1 the results were CYP2C9 inhib inactive, CYP2C9 activ inactive, CYP2C19 inhib inactive, EphB4 antag inactive and CYP2C19 act inactive.
CCC(=O)c1ccc(N2CCN(C(=O)Cc3ccccc3)CC2)c(F)c1 was read as CYP2C9 inhib 95, CYP2C9 activ inactive, CYP2C19 inhib 78, EphB4 antag inactive and CYP2C19 act inactive.
`CN(C)S(=O)(=O)Oc1ccsc1C(=O)Nc1ccccc1Cl` gave CYP2C9 inhib 65.9, CYP2C9 activ inactive, CYP2C19 inhib 78.9, EphB4 antag inactive and CYP2C19 act inactive.
For COc1ccccc1Nc1ccc(C(=O)NC2CCCCC2)cn1 the results were CYP2C9 inhib inactive, CYP2C9 activ 2, CYP2C19 inhib inactive, EphB4 antag inactive and CYP2C19 act inactive.
Screening Cc1ccc(Cn2c(=O)c3c(nc4n3CCCN4Cc3ccccc3)n(C)c2=O)cc1 returned CYP2C9 inhib inactive, CYP2C9 activ inactive, CYP2C19 inhib inactive, EphB4 antag inactive and CYP2C19 act inactive.
CC(C)(C)C(=O)NC1CCN(C(=O)N2CCCC2)CC1 was read as CYP2C9 inhib inactive, CYP2C9 activ inactive, CYP2C19 inhib 53, EphB4 antag inactive and CYP2C19 act inactive.
For O=C(NNC(=O)c1cc(-c2ccccc2)nc2ccccc12)Nc1cccc(Cl)c1 the results were CYP2C9 inhib 74.7, CYP2C9 activ inactive, CYP2C19 inhib inactive, EphB4 antag inactive and CYP2C19 act inactive.
COc1ccc(NS(=O)(=O)c2ccc(N)c(C(=O)O)c2)cc1 was read as CYP2C9 inhib inactive, CYP2C9 activ inactive, CYP2C19 inhib inactive, EphB4 antag inactive and CYP2C19 act inactive.
Cc1cc(/C=C2/SC(=S)N(c3cccc(Cl)c3)C2=O)c(C)n1-c1cccnc1 was read as EphB4 antag inactive.
COc1cccc(Cn2cnc3c(NS(=O)(=O)c4cccc(Cl)c4Cl)c(C)c(C)cc32)c1 was read as CYP2C9 inhib 96.4, CYP2C9 activ inactive, CYP2C19 inhib 84.3, EphB4 antag inactive and CYP2C19 act inactive.
Screening O=c1c2ccccc2c(/C=N/c2ncn[nH]2)c(O)n1Cc1ccccc1 returned CYP2C9 inhib inactive, CYP2C9 activ inactive, CYP2C19 inhib inactive, EphB4 antag inactive and CYP2C19 act inactive.
For O=C(c1ccccc1F)N1CCN(S(=O)(=O)c2ccc(S(=O)(=O)N3CCCCC3)cc2)CC1 the results were CYP2C9 inhib inactive, CYP2C9 activ inactive, CYP2C19 inhib 80.5, EphB4 antag inactive and CYP2C19 act inactive.
Cc1ccccc1Cn1nc(C)c(NC(=O)c2cc(-c3cccs3)on2)c1C was read as CYP2C9 inhib inactive, CYP2C9 activ inactive, CYP2C19 inhib inactive, EphB4 antag inactive and CYP2C19 act inactive.
For O=C(C1=C(O)C(=O)N(Cc2ccccc2)C1c1ccncc1)c1ccco1 (stereo not given) the results were CYP2C9 inhib inactive, CYP2C9 activ inactive, CYP2C19 inhib inactive, EphB4 antag inactive and CYP2C19 act inactive.
COc1ccccc1N(CN1CCCC1=O)C(=O)c1c(F)cccc1F was read as CYP2C9 inhib 76, CYP2C9 activ inactive, CYP2C19 inhib inactive, EphB4 antag inactive and CYP2C19 act inactive.
For N#CCSc1nnc(COc2ccc3ccccc3c2)o1 the results were CYP2C9 inhib inactive, CYP2C9 activ inactive, CYP2C19 inhib 56.8, EphB4 antag inactive and CYP2C19 act inactive.
COc1cc(S(=O)(=O)NC2CCCC2)c(OC)cc1Cl was read as CYP2C9 inhib inactive, CYP2C9 activ inactive, CYP2C19 inhib 99, EphB4 antag inactive and CYP2C19 act inactive.
Screening COCCn1c(-c2ccccc2)nc(=S)c2c1CC(C)(C)OC2 returned CYP2C9 inhib inactive, CYP2C9 activ inactive, CYP2C19 inhib inactive, EphB4 antag inactive and CYP2C19 act inactive.
For O=C(OCc1ccccc1Cl)c1cccnc1Cl the results were CYP2C9 inhib inactive, CYP2C9 activ inactive, CYP2C19 inhib inactive, EphB4 antag inactive and CYP2C19 act inactive.
Screening COC(=O)C1=NN(c2ccc(C)cc2)C2(S1)SC(C(C)=O)=C(C)N2c1ccccc1 (stereo not given) returned CYP2C9 inhib 59, CYP2C9 activ inactive, CYP2C19 inhib 58, EphB4 antag inactive and CYP2C19 act inactive.
`CCOc1nc(N2CCCCC2)nc(-n2cc(-c3ccccc3)nn2)n1` gave CYP2C9 inhib inactive, CYP2C9 activ inactive, CYP2C19 inhib inactive, EphB4 antag inactive and CYP2C19 act inactive.
COC(=O)c1cc(NC(=O)Nc2cccc(Cl)c2)ccc1Cl was read as CYP2C9 inhib inactive, CYP2C9 activ inactive, CYP2C19 inhib inactive, EphB4 antag inactive and CYP2C19 act inactive.
For O=C(Cc1cccs1)N1CCC(c2nc3c(nnn3Cc3ccc(F)cc3)c(=O)[nH]2)CC1 the results were CYP2C9 inhib 96, CYP2C9 activ inactive, CYP2C19 inhib inactive, EphB4 antag inactive and CYP2C19 act inactive.
`O=C(O)Cn1nnc(-c2cccs2)n1` gave CYP2C9 inhib inactive, CYP2C9 activ inactive, CYP2C19 inhib inactive, EphB4 antag inactive and CYP2C19 act inactive.
Screening CCn1c(-c2cccc(Br)c2)n[nH]c1=S returned CYP2C9 inhib inactive, CYP2C9 activ inactive, CYP2C19 inhib 76, EphB4 antag inactive and CYP2C19 act inactive.
Screening N#Cc1c2c(c(NCCCN3CCOCC3)n3c1nc1ccccc13)CCC2 returned CYP2C9 inhib inactive, CYP2C9 activ inactive, CYP2C19 inhib inactive, EphB4 antag inactive and CYP2C19 act inactive.
For CCn1cc(SCC(=O)Nc2cc(C)on2)c2ccccc21 the results were CYP2C9 inhib inactive, CYP2C9 activ inactive, CYP2C19 inhib 55.1, EphB4 antag inactive and CYP2C19 act inactive.
Screening CCC1(C)Cc2c(sc3nnn(CC(=O)Nc4cccc5ccccc45)c(=O)c23)CO1 (stereo not given) returned CYP2C9 inhib 60, CYP2C9 activ inactive, CYP2C19 inhib inactive, EphB4 antag inactive and CYP2C19 act inactive.
O=C(OCCN=C1NS(=O)(=O)c2ccccc21)C1CC(=O)N(c2ccc(Cl)cc2)C1 (stereo not given) was read as CYP2C9 inhib 63.4, CYP2C9 activ inactive, CYP2C19 inhib inactive, EphB4 antag inactive and CYP2C19 act inactive.
For COc1ccc(S(=O)(=O)N(CCCN2CCOCC2)Cc2cccc(OC)c2OC)cc1 the results were CYP2C9 inhib inactive, CYP2C9 activ inactive, CYP2C19 inhib 58, EphB4 antag inactive and CYP2C19 act inactive.
`COCCNC(=O)c1cn(C)c2ccc(S(=O)(=O)N(C)C3CCCCC3)cc2c1=O` gave CYP2C9 inhib inactive, CYP2C9 activ inactive, CYP2C19 inhib inactive, EphB4 antag inactive and CYP2C19 act inactive.
COC(=O)c1cccc(NS(=O)(=O)c2ccc(NC(C)=O)cc2)c1C was read as CYP2C9 inhib inactive, CYP2C9 activ inactive, CYP2C19 inhib inactive, EphB4 antag inactive and CYP2C19 act inactive.
For Cc1nn(C)c2ncc(C(=O)c3cc(F)ccc3O)cc12 the results were CYP2C9 inhib 68, CYP2C9 activ inactive, CYP2C19 inhib 95, EphB4 antag inactive and CYP2C19 act inactive.
Screening O=C(CSc1nc2ccccc2[nH]1)Nc1ccc2c(c1)OCCO2 returned CYP2C9 inhib 72, CYP2C9 activ inactive, CYP2C19 inhib inactive, EphB4 antag inactive and CYP2C19 act inactive.
Cc1ccccc1Cn1cnc2c(cnn2C(C)(C)C)c1=O was read as CYP2C9 inhib inactive, CYP2C9 activ inactive, CYP2C19 inhib 68, EphB4 antag inactive and CYP2C19 act inactive.
Screening COCCN1C(=O)C(=O)/C(=C(/O)c2cccc(OC)c2)C1c1ccco1 (stereo not given) returned CYP2C9 inhib inactive, CYP2C9 activ inactive, CYP2C19 inhib inactive, EphB4 antag inactive and CYP2C19 act inactive.

Source: PubChem BioAssay
